Test [1] can be described thus: AP1 Signaling Pathway (AID 357).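 Further: ME-180 reporter cells stimulated with EGF at its EC50 level; on the % scale 0 is the no-effect control and ±100 the full control effect.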 Conditions: ME-180 AP-1-bla reporter, EGF-induced, beta-lactamase ratio, 5 h. In short, it runs like this:
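AP-1-bla ME-180 cells, Opti-MEM + 0.5% dialyzed FBS, plated overnight 37 °C. Cpd titration + EC50 EGF, 5 h 37 °C. CCF4 2.5 h RT; ex 405, em 460/530 ratio → %activity, AC50.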

Test [2] addresses Cytochrome P450 1A2 (Homo sapiens) (UniProt P05177). The test is described as follows: p450-cyp1a2 (AID 410; calls by dose curve; further: potency means the concentration at half of the fitted maximal effect;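 on activity change, negative = inhibition: -100% = full effect of reference inhibitor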). Particulars: recombinant CYP1A2, luciferin-ME demethylation, luminescence; series mostly up to 57 µM. In short, it runs like this: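 O-Demethylation of luciferin 6' methyl ether by human CYP1A2 is monitored as luciferase luminescence. Substrate sits at Km (100uM); enzyme is 20nM. Values are scaled to 57 uM furafylline as maximal inhibition.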

Test [3] is described as follows: NFAT Signaling Pathway (AID 444).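 Further: carbachol stimulus at about its EC50 of 1 µM final; on the % scale 0 is the no-effect control and ±100 the full control effect.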 Conditions: Jurkat NFAT-bla M1, carbachol, beta-lactamase ratio, 5 h. The method in brief: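 Jurkat cells with NFAT-driven β-lactamase reporter and co-expressed M1 receptor, stimulated with carbachol (final 1 uM, ~EC50), compound titration, 5 h at 37 °C. CCF4 loaded 1 h at RT; 460/530 nm ratio gave %activity and AC50.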
Test [4] can be described thus: Stat Signaling Pathway (AID 446).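 Further: ME-180 cervical cancer cells given 40 pM IL-6 alongside compound; SIE-controlled beta-lactamase reporter measured as 460/530 nm FRET emission ratio; on the % scale 0 is the no-effect control and ±100 the full control effect.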 Particulars: ME-180 (cervical carcinoma) SIE beta-lactamase reporter, IL-6 stimulated, 5 h; series mostly up to 17.2 µM. In short, it runs like this: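 Normalization used AC90 stimulation (300 pM IL-6) and AC90 inhibition (125 nM pan-JAK inhibitor at 40 pM IL-6). The underlying signal is SIE-driven beta-lactamase in ME-180 cells after 5 h IL-6 exposure with compound.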

Test [5] has as its target Glucocorticoid receptor (Homo sapiens) (UniProt P04150). Put plainly: GR-GFP Redistribution (AID 450;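 active means compounds whose dose series gives a full or clear partial fitted curve of increased nuclear translocation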; further: potency means the concentration at half of the fitted maximal effect). Conditions: U2OS GR-GFP nuclear translocation, laser cytometry, 2 h.
Test [6] has the same target. The test is described as follows: GR-EFC Redistribution (AID 451; calls by dose curve; further: potency means the concentration at half of the fitted maximal effect). Conditions: CHO-K1 GR-EFC translocation, beta-gal luminescence, 2 h. In short, it runs like this:
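CHO-K1 cells expressing nuclear EA and GR-ED fragments of b-gal; compounds titrated up to 46 uM final, 2 h at 37 C. GR nuclear translocation read as complemented b-gal luminescence after 1 h RT detection.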

The target of test [7] is Mitogen-activated protein kinase 10 (Mus musculus) (UniProt Q61831). Put plainly: JNK3 AlphaScreen Assay (AID 530).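 Further: kinase came from lysate of stimulated human HepG2 cells; signal reports phosphorylation of biotinylated GST-cJun 1-79 at Ser73 with 10 µM ATP; on the % scale 0 is the no-effect control and ±100 the full control effect.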 Conditions: JNK3 lysate, c-Jun phosphorylation; series mostly up to 57.1 µM. In short, it runs like this:
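Activity was read by AlphaScreen after JNK3-containing HepG2 lysate (cytokine pre-activated) phosphorylated biotinylated GST-cJun with 10 uM ATP at room temperature. Phospho-Ser73 cJun antibody with Protein-A acceptor beads provided detection.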

The nature of test [8]: Cell Viability - BJ (AID 421; calls by dose curve;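 further: potency means the concentration at half of the fitted maximal effect; cells exposed to compound for 40 hours at 37 °C before readout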). Conditions: BJ fibroblast viability, qHTS. In short, it runs like this: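 Normal human BJ foreskin fibroblasts, 1500/well in complete medium, treated 40 hr at 37 °C. Cellular ATP by CellTiter-Glo luminescence; normalized to DMSO and 100 uM tamoxifen, AC50 from Hill fit.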
Background: Quantitative high-throughput screening tests each substance at several concentrations.

Test [9] is described as follows: Cell Viability - Jurkat (AID 426;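 active means dose-dependent loss of cell ATP signal giving a full or clear fitted curve, ranked by lower potency value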; further: potency means the concentration at half of the fitted maximal effect). Particulars: qHTS. In short, it runs like this:
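Cells of the human T-cell leukemia line Jurkat (E6-1) are seeded at 5000 per well, treated with compound across a concentration range for 40 hours at 37 °C, then lysed with CellTiter-Glo; luminescence reports ATP.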

Test [10] can be described thus: Cell Viability - Hek293 (AID 427;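 active means compounds whose dose-response curve shows a full or clear partial loss of cell viability, called from curve shape rather than a numeric limit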;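 further: potency means the concentration at half of the fitted maximal effect; cells exposed to compound for 40 hours at 37 °C before reading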). Particulars: qHTS. In short, it runs like this: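 HEK293 cells in complete medium were exposed to compound for 40 hr at 37 °C, then cellular ATP was read by CellTiter-Glo luminescence. Data were normalized to DMSO (basal) and 100 uM tamoxifen (100% inhibition), and AC50 came from Hill fits.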
Test [11] is described as follows: Cell Viability - HepG2 (AID 433; calls by dose curve;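 further: potency means the concentration at half of the fitted maximal effect; potency for ATP loss meaning cytotoxicity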). Conditions: qHTS. In short, it runs like this:
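In this qHTS format, a 40 h, 37 °C compound incubation of HepG2 cells in complete medium precedes a 20 min CellTiter-Glo step at room temperature. Tamoxifen and doxorubicin serve as positive controls; Hill-equation fits yield AC50.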

The nature of test [12]: Cell Viability - MRC5 (AID 434; calls by dose curve;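 further: potency means the concentration at half of the fitted maximal effect; potency reflects cytotoxicity seen as loss of intracellular ATP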). Particulars: MRC5 lung fibroblast viability, qHTS. In short, it runs like this:
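ATP luminescence read-out (CellTiter-Glo, 20 min RT) after 40 hr, 37 °C compound exposure of 1500 MRC5 cells/well. Data normalized to DMSO (basal) and 100 uM tamoxifen (100% inhibition); AC50 from standard Hill equation.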

A short description of test [13]: Cell Viability - SK-N-SH (AID 435; calls by dose curve;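 further: potency means the concentration at half of the fitted maximal effect; compound exposure lasted 40 h at 37 °C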). Conditions: SK-N-SH neuroblastoma cell viability qHTS. In short, it runs like this: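 Human neuroblastoma line, 40 h exposure at 37 °C, ATP quantified via luciferase luminescence; DMSO and 100 uM tamoxifen define 0 and 100% inhibition for AC50 fitting.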
Test [14] is described as follows: Cell Viability - N2a (AID 540; active means well fitted curve in the direction sought with a large enough effect; an effect the other way counts as inactive or inconclusive;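 further: plate controls were DMSO alone for no effect and tamoxifen control for full effect; nearly all actives have a fitted effect of over 45% in size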). Conditions: N2a mouse neuroblastoma cell viability; series mostly up to 92.2 µM. In short, it runs like this: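 Cytotoxicity was scored as loss of cellular ATP in N2a cells, a mouse neuroblastoma line. Compounds are applied in a qHTS concentration series for 40 hr at 37 °C.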
Test [15] is described as follows: Cell Viability - NIH 3T3 (AID 541; active means well fitted curve in the direction sought with a large enough effect; an effect the other way counts as inactive or inconclusive;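 further: plate controls were DMSO alone for no effect and tamoxifen positive control for full effect; nearly all actives have a fitted effect of over 25% in size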). Conditions: NIH 3T3 cell viability, qHTS; series mostly up to 92.2 µM. In short, it runs like this:
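Cells seeded at 1000/well, rested 5 hr at 37 °C, then dosed and incubated 40 hr at 37 °C. CellTiter-Glo added, 20 min room temperature, luminescence read. AC50 by Hill fit.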

Test [16] is described as follows: Cell Viability - HUV-EC-C (AID 542; active means well fitted curve in the direction sought with a large enough effect; an effect the other way counts as inactive or inconclusive; further: on the % scale 0 is the no-effect control and ±100 the full control effect; nearly all actives have a fitted effect of over 35% in size). Particulars: HUV-EC-C endothelial cell viability, qHTS; series mostly up to 92.2 µM. In short, it runs like this: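 Cells were seeded at 1000 per well and incubated 5 hr at 37 °C before compound addition. After 40 hr at 37 °C, CellTiter-Glo reagent was added for 20 min and luminescence read. AC50 values came from Hill-equation modelling.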

Test [17] can be described thus: Cell Viability - Renal Proximal Tubule (AID 545; active means well fitted curve in the direction sought with a large enough effect; an effect the other way counts as inactive or inconclusive;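 further: 0% = DMSO only and -100% = 100 µM tamoxifen; nearly all actives have a fitted effect of over 40% in size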). Conditions: renal proximal tubule cells viability, primary cells of rat origin; series mostly up to 91.7 µM. In short, it runs like this: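 In this qHTS format, normal rat kidney-derived proximal tubule cells in complete culture medium receive compound titrations, then sit 40 hours at 37 °C before luciferase-based ATP quantitation; potency is reported as AC50 from concentration-response curves.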

Test [18] is described as follows: Cell Viability - H-4-II-E (AID 543; active means well fitted curve in the direction sought with a large enough effect; an effect the other way counts as inactive or inconclusive; further: on the % scale 0 is the no-effect control and ±100 the full control effect; nearly all actives have a fitted effect of over 35% in size). Particulars: H-4-II-E rat hepatoma viability; series mostly up to 92.2 µM. The method in brief: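 Cells seeded at 1500 per well and rested 5 hr; compounds added; 40 hr incubation at 37 °C; CellTiter-Glo added, 20 min at room temperature; luminescence read. Hill-equation fits gave AC50.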
Test [19] can be described thus: Cell Viability - SH-SY5Y (AID 544; active means well fitted curve in the direction sought with a large enough effect; an effect the other way counts as inactive or inconclusive;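 further: 0% = DMSO alone and -100% = 100 µM tamoxifen; nearly all actives have a fitted effect of over 55% in size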). Particulars: SH-SY5Y neuroblastoma cell viability; series mostly up to 92.2 µM. The method in brief:
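Cells were plated at 1500 per well and allowed 5 hr at 37 °C. Compounds were added across a concentration range and incubated 40 hr at 37 °C. CellTiter-Glo was added for 20 min at room temperature before luminescence reading.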

“And” between values parts separate entries of the source, which are not always exact repeats. Identical values can stand only once. A number with no mark means an inactive call. Results filed as inconclusive are left out. The source made the active and inactive calls. Unless noted, the call rests on the fitted dose curve; in most records, active means well fitted curve in either direction with a large enough effect (not every such curve was filed as active); inconclusive means small, poorly fitted or top-dose-only effect, or another doubt; inactive means flat fitted curve, though single readings scatter.

Sequence of Glucocorticoid receptor (Homo sapiens) (P04150 whole entry, looked up): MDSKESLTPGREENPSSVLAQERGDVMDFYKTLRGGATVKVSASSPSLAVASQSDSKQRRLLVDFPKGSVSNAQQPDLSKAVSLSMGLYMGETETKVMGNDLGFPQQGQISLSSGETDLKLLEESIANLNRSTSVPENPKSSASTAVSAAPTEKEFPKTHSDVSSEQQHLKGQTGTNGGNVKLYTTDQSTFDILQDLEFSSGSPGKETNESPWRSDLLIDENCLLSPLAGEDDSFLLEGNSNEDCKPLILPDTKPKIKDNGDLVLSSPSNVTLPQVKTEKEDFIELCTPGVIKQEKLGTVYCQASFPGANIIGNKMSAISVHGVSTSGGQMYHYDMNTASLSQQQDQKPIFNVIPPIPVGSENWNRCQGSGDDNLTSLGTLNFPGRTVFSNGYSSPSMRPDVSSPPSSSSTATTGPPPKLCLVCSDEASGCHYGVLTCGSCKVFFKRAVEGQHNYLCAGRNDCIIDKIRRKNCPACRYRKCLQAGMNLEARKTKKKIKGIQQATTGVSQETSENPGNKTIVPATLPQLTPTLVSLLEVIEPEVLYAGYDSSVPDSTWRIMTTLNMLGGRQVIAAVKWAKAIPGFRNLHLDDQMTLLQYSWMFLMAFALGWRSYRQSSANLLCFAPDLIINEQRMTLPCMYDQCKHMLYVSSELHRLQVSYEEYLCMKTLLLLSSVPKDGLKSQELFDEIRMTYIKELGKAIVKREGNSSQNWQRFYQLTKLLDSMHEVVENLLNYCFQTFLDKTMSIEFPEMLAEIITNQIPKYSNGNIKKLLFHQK
Sequence of Cytochrome P450 1A2 (Homo sapiens) (P05177 whole entry, looked up): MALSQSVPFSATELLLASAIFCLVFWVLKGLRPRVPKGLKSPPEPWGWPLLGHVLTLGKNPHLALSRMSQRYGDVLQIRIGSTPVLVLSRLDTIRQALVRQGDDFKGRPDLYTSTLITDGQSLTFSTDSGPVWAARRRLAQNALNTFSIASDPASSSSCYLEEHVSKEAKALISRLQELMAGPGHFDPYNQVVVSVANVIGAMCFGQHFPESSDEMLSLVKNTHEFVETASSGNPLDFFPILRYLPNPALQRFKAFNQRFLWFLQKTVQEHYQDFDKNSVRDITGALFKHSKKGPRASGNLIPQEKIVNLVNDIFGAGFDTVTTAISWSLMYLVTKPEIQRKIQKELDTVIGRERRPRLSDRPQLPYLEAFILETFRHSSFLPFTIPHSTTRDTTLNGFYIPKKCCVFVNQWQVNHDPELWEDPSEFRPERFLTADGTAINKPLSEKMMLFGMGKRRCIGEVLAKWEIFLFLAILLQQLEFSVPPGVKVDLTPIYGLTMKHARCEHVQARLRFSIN

Turning to `O=C1CCc2cc(OCCCCc3nnnn3C3CCCCC3)ccc2N1`, the activity change, negative = inhibition in [1] (at 17.2 µM (top of the series)) is -11%; in test [1] (at 38 µM (top of the series)), -14.1%; in [3] (at 17.2 µM (top of the series)), -6.28%; in [3] (at 38 µM (top of the series)), -9.05%. The Potency result in [2] was “inactive”. Further, the outcome in test [4] and in [7] was inactive. In addition, the Potency in [5] was > 46 µM and > 20.6 µM; in test [6], above 46 µM.
For `Cc1ccc(N(CC2=NCCN2)c2cccc(O)c2)cc1`, the activity change, negative = inhibition is 6.96% and 4.13% and 12.9% in [1] (at 17.2 µM (top of the series)); 18% in test [1] (at 38 µM (top of the series)); -19.1% and -11.9% and 3.66% in test [3] (at 17.2 µM (top of the series)); -12.9% in test [3] (at 38 µM (top of the series)). Further, in test [2], the Potency result was “inactive”. For the same compound, the compound was classed as inactive in [4] and in test [7]. In addition, the Potency was > 46 µM and > 20.6 µM in [5]; > 46 µM and > 20.6 µM in test [6].
Regarding `NC(N)=NC(=O)c1nc(Cl)c(N)nc1N`, the activity change, negative = inhibition in [1] (at 17.2 µM (top of the series)) was 2.66% and -5.39%; in test [1] (at 38 µM (top of the series)), -2.62%; in test [3] (at 17.2 µM (top of the series)), 8.59% and -17.4%; in test [3] (at 38 µM (top of the series)), -2.5%. Moreover, the Potency in [2] was 12.6 µM (active) and 6.31 µM (active); in [8], above 92 µM; in test [9] it was above 92 µM; in test [10], above 92 µM; in test [11], above 92 µM; in test [12], above 92 µM. In addition, the Potency was above 92 µM in test [13]; > 46 µM and > 20.6 µM in test [5]; > 46 µM and > 20.6 µM in test [6]. In addition, the outcome in test [4], in [7], in [14], in test [16] and in test [17] was inactive. Also, in [15], the Potency entry was “inactive”.
For the compound `Nc1ccc(S(=O)(=O)Nc2ccnn2-c2ccccc2)cc1`, the activity change, negative = inhibition in test [1] (at 17.2 µM (top of the series)) is 1.79%; in [1] (at 38 µM (top of the series)), 4.55%; in test [3] (at 17.2 µM (top of the series)) it was -4.12%; in test [3] (at 38 µM (top of the series)), 1.19%. Moreover, the Potency entry in test [2] was “inactive”. The compound was called inactive in test [4] and in test [7]. Moreover, the Potency in [5] is > 46 µM and > 20.6 µM; in test [6] it was > 46 µM and > 20.6 µM.
Regarding `CC(=O)Oc1ccccc1C(=O)O`, the activity change, negative = inhibition is 8.53% in test [1] (at 38 µM (top of the series)) and 2.25% in [3] (at 38 µM (top of the series)). The Potency result in test [2], in test [15] and in test [18] was “inactive” throughout. Moreover, the Potency in test [8], in [9], in test [10], in test [11], in test [12] and in test [13] was above 92 µM each time. The Potency in [5] and in [6] was above 46 µM in each case. Moreover, the call in test [4], in test [7], in test [14], in [16], in [19] and in [17] was inactive.
On to `NS(=O)(=O)c1cc2c(cc1Cl)NC=NS2(=O)=O`, for which the activity change, negative = inhibition in test [1] (at 17.2 µM (top of the series)) was 10.4% and 2.47%; in test [1] (at 38 µM (top of the series)) it was -2.75%; in test [3] (at 17.2 µM (top of the series)) it was -2.56% and 9.37%; in test [3] (at 38 µM (top of the series)), 8.02%. The Potency in [8], in [9], in test [10], in [11], in test [12] and in [13] was above 92 µM in each case. In addition, the result in test [4], in test [7], in [14], in [16], in [19] and in test [17] was inactive. Besides, the Potency entry in [15] and in test [18] was “inactive” throughout.
Take `N=c1nc(N2CCCCC2)cc(N)n1O`: the activity change, negative = inhibition was -4.3% and 1.82% in test [1] (at 17.2 µM (top of the series)); 2.17% in test [1] (at 38 µM (top of the series)); -4.8% in test [3] (at 17.2 µM (top of the series)); 7.52% in test [3] (at 38 µM (top of the series)). In addition, the Potency result in test [2] is “inactive”. In addition, the call in [4] and in test [7] was inactive. For the same compound, the Potency in test [5] is > 46 µM and > 20.6 µM; in test [6] it was > 46 µM and > 20.6 µM.
In the case of `CC(C)(Sc1ccc(CCN(CCCCC2CCCCC2)C(=O)NC2CCCCC2)cc1)C(=O)O`, the Potency result in [2] was “inactive”. Further, the Potency in test [5] and in test [6] was above 46 µM each time. Also, in test [7], the result was inactive.
`CCCC(CCC)C(=O)O`: the activity change, negative = inhibition in [1] (at 38 µM (top of the series)) is 10.8%; in test [3] (at 38 µM (top of the series)), 4.56%. Further, the Potency entry in test [2] and in test [15] was “inactive” each time. The Potency in test [8], in [9], in test [10], in test [11], in [12] and in [13] was above 92 µM each time. Further, the Potency in [5] and in test [6] was above 46 µM throughout. For the same compound, the call in test [4], in test [7], in test [14], in test [16], in test [19] and in [17] was inactive.
